Screening results deposited in PubChem BioAssay by several laboratories.
An excerpt weighted towards active compounds, which were near 4.7% of everything screened.
tim23-1 inh – inhibits growth of tim23-1 mutant yeast. S. cerevisiae tim23-1 growth, BacTiter-Glo luminescence, 24 h. inhibition, % at 20 µM. 330,000 tested, 1.3% active;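 active means growth inhibition of the mutant yeast at or above 50%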;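 further: temperature-sensitive mutant grown at 25 °C; plate controls were DMSO-treated mutant yeast for no effect and medium wells lacking yeast for full effect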
Calb FLC – affects C. albicans growth with fluconazole | AID 1979 | C. albicans CaCi-2 (fluconazole-resistant clinical isolate) + fluconazole, Alamar Blue growth, 48 h | growth inhibition, % (concentration not given with the values) | 300,000 tested, 0.57% active;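 active means growth inhibition above about 58% in most replicates, limit read from the data, passing the limit was not always enough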;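 further: all wells also contain fluconazole at 8 µg/ml as a sub-toxic cotreatment; 0% = median of DMSO wells and 100% = median of geldanamycin control wells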
SKKanGAS inh – SKKanGAS growth inhibition; S. pyogenes SKKanGAS, kanamycin growth, BacTiter-Glo, 6 h; inhibition, % at 7.5 µM; 300,000 tested, 1.3% active;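 active means mean replicate score, as percent of positive control median, at least 50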;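 further: strain carries kanamycin resistance gene driven by streptokinase promoter and grows in 40 µg/ml kanamycin; loss of luminescence reflects streptokinase promoter inhibition or plain growth inhibition; 0% = median of DMSO wells and 100% = positive control at its reference dose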
TIM10 inh – inhibits growth of TIM10 yeast strain; S. cerevisiae TIM10 strain growth, BacTiter-Glo luminescence, 24 h; inhibition, % at 10 µM; 330,000 tested, 1.4% active; AID 463195;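 active means inhibition of 40% or more at the single tested concentration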;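 further: wild-type TIM10 isogenic control strain grown at permissive 25 °C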
tim10-1 inh – inhibits growth of tim10-1 mutant yeast; 330,000 tested, 2.2% active; AID 463190; inhibition, % at 20 µM; S. cerevisiae tim10-1 ts strain growth, BacTiter-Glo, 24 h;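 active means inhibition of at least 40%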;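 further: mutant grown at 25 °C; 0% = DMSO wells with yeast and 100% = wells holding no yeast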
PfHsp90 yeast 2 – growth inhibition of yeast expressing Plasmodium Hsp90; S. cerevisiae expressing PfHsp90, BacTiter-Glo ATP, 48 h; yeast lacking PDR1 and PDR3 efflux regulators; inhibition, % at 9.4 µM; 310,000 tested, 0.32% active;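 active means every replicate shows inhibition above about 80%, whatever the replicate mean, limit read from the data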;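 further: 0% = DMSO neutral controls and 100% = 20 µM radicicol positive controls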
tim10 confirm – TIM10 yeast growth inhibition, confirmed; shares compounds with TIM10 inh; S. cerevisiae tim10 strain growth, BacTiter-Glo luminescence, 24 h; inhibition, % at 10 µM; 4,600 tested, 63% active;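 active means inhibition of yeast growth at or above a set limit in either of two replicates at 10 µM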;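 further: this counterscreen used the strain with wild-type TIM10; 0% = yeast with DMSO and 100% = medium wells lacking yeast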
* = called active by the depositor; ? = inconclusive; · = not tested or not shown.

SMILES | tim23-1 inh | Calb FLC | SKKanGAS inh | TIM10 inh | tim10-1 inh | PfHsp90 yeast 2 | tim10 confirm
CCCN(CCC)CCCNC(=O)c1cc2cc3ccc(OC)cc3nc2o1 | 50 | -10 | 1 | 65* | 36 | -24 | -33
Cc1ccc(CNC(=O)CN(C(=O)C2(C)CC(=O)N=C3C=CC=CN32)c2cccc(C)c2C)cc1 (stereo not drawn) | 1 | -5 | 1 | 8 | -15 | 14 | ·
COc1ccc(-c2csc3ncnc(N4CCN(c5cccc(C)c5C)CC4)c23)cc1 | 3 | 4 | 18 | -3 | 6 | -19 | ·
COc1ccc(NC(=O)CSCC(=O)N2CCN(C(=O)c3ccco3)CC2)cc1 | 13 | · | · | 1 | -2 | 14 | ·
Cc1cccc(COc2ccc(/C=N/NC(=O)c3nnn(-c4nonc4N)c3CN3CCCCC3)cc2)c1 | -15 | 0 | 11 | 42* | -2 | 11 | -2
Cn1c(=O)c2c(nc(N3CCNCC3)n2Cc2ccccc2Cl)n(C)c1=O | 15 | -5 | 6 | -5 | 1 | -8 | ·
Cc1ccsc1/C=N/NC(=S)NCc1ccccc1 | 28 | 32 | 0 | 54* | 35 | -9 | 44*
O=C(NC12CC3CC(CC(C3)C1)C2)N1CCN(S(=O)(=O)c2ccc(Cl)cc2)CC1 | 11 | 1 | 6 | 43* | 8 | · | 4
Cc1onc(-c2ccccc2)c1C(=O)OCC(=O)NC(C)c1ccc(Cl)cc1 (stereo not drawn) | 25 | · | · | -12 | 9 | -6 | ·
O=[N+]([O-])c1ccc(N/N=C\c2cccn2-c2ccccc2)nc1 | 34 | 7 | 6 | 43* | 30 | -12 | 15
O=C(COc1cccc(NC(=O)c2ccccc2)c1)c1ccc(F)cc1 | 8 | 30 | -10 | 42* | -5 | -29 | 34*
CCNC(=O)CSc1nnc(-c2ccccc2Br)n1-c1cccc(C(F)(F)F)c1 | -2 | 12 | 5 | 47* | 23 | 16 | 6
COc1cccc(NC(=O)N2CCc3ccccc3C2)c1 | 18 | -7 | -2 | 7 | 11 | -1 | ·
COc1cc(NC(=O)c2cccs2)ccc1NC(=O)c1ccco1 | 26 | 2 | -8 | 47* | 9 | -5 | -2
CC(C)(C)n1nc2c(c1NC(=O)C1CC(=O)N(c3ccc(Cl)cc3)C1)CS(=O)(=O)C2 (stereo not drawn) | 7 | 2 | 40 | 11 | -7 | -11 | ·
O=C(c1ccccc1)[C@H]1[C@H](c2ccccc2)[C@@]2(N=C(c3ccccc3)OC2=O)C2c3ccccc3C=NN21 (stereo partly drawn) | 22 | -1 | 5 | 42* | 34 | · | 25
Cc1ccc(C(=O)NNC(=S)NC(=O)c2ccc(Cl)cc2)cc1 | 36 | -7 | 100* | 48* | 38 | -8 | 31*
CCn1c(O)c(/C=C2\C=Nc3ccccc32)sc1=O | 31 | 31 | -6 | 44* | 16 | 3 | -11
Cc1cccc(/C=N/NC(=O)c2cc(C)nc3ccccc23)n1 | 5 | 9 | 0 | 1 | -17 | 5 | ·
Clc1ccc2[nH]cc(-c3nnnn3-c3ccccc3)c2c1 | 21 | 72 | 5 | 42* | 29 | · | 29
Cc1cc(C)c(C#N)c(N2CCN(Cc3ccccc3)CC2)n1 | 3 | -34 | -16 | 3 | 26 | -6 | ·
CCN(CC)CCNC(=O)c1ccc(NC(=O)c2cccc(-n3cnnn3)c2)cc1 | -11 | -1 | -7 | 0 | -29 | 8 | ·
Cc1nc2ccc(Br)cc2c(-c2ccccc2)c1C(=O)O | 0 | 0 | 2 | -1 | -4 | -1 | ·
CSCCC(NC(=O)c1ccccc1)C(=O)NCCCSc1ccccc1 (stereo not drawn) | 11 | · | · | -5 | 12 | -1 | ·
CSc1nc(-c2ccccc2)nn1C(=O)c1ccc(Cl)cc1 | 37 | -2 | 6 | 49* | 30 | 2 | -24
SMILES | tim23-1 inh | Calb FLC | SKKanGAS inh | TIM10 inh | tim10-1 inh | PfHsp90 yeast 2 | tim10 confirm
Cc1ccc(O)c(-c2cc(-c3ccccc3[N+](=O)[O-])[nH]n2)c1 | 47 | 13 | 2 | 42* | 28 | 0 | 4
COc1ccc2cc3cc(C(=O)NCCN4CCc5ccccc5C4)sc3nc2c1 | 22 | 40 | 2 | 69* | 26 | -30 | 67*
O=C(/C=C/c1ccco1)Nc1ccc2c(c1)OCCO2 | 4 | 9 | · | -11 | -27 | -6 | ·
O=Cc1[nH]c2ccccc2c1N(C(=O)CCl)c1ccc([N+](=O)[O-])cc1 | 50 | 13 | 5 | 41* | 26 | -9 | 30
O=C(CN1C(=O)c2ccccc2C1=O)Nc1ccccc1 | 6 | -3 | 3 | -13 | 3 | 12 | ·
CS(=O)(=O)c1sc(C#N)c2c1C(=O)CC(c1ccccc1)C2 (stereo not drawn) | -12 | 0 | 3 | 42* | 21 | -59 | 42*
CN(C(=S)Nc1ccc(SC(F)F)cc1)C(c1ccccc1)c1ccccc1 | 19 | -2 | 22 | 42* | 19 | 3 | 40*
CN(NS(=O)(=O)c1ccccc1)C(=O)c1ccccc1 | · | · | · | · | · | -18 | ·
C/C(=N/N1CCN(Cc2cccc3ccccc23)CC1)c1ccco1 | -4 | 6 | -6 | 5 | 12 | 19 | ·
CCOc1ccc(/C=N/n2c(SC)nnc2-c2ccccc2)cc1OCC | 19 | 17 | -1 | 43* | 14 | -16 | 21
CO[C@@]1(NC(=O)C2SC(=C(C(N)=O)C(=O)O)S2)C(=O)N2C(C(=O)O)=C(CSc3nnnn3C)CS[C@@H]21 (stereo partly drawn) | -10 | · | · | -4 | -11 | -9 | ·
COCC(=O)N1CCC(Oc2ccc(C(=O)N3CCSCC3)cc2)CC1 | 7 | -1 | 2 | 5 | 5 | 13 | ·
C=C(C)COc1ccc(-c2nc(N)ncc2-c2ccc(OC)c(OC)c2)c(O)c1 | 31 | 8 | -4 | 23 | 23 | 7 | ·
Nc1ccc(-c2nc3ccc(-c4nc5ccccc5o4)cc3[nH]2)cc1 | 32 | 0 | 2 | 55* | 31 | 9 | 0
O=C(Nc1cccc(Cl)c1)c1cnn2cccnc12 | 45 | 7 | -8 | 52* | 23 | 16 | 35*
CCN(Cc1ccccc1)c1ccc(/C=N/NC(=S)NC(C)C)cc1 | 29 | ? | -7 | 43* | 36 | -22 | 45*
CCC1C(c2ccccc2)N(C)C(c2ccccc2)CC1(O)c1ccccc1 (stereo not drawn) | 32 | 1 | 12 | 44* | 39 | -28 | 34*
CCOC(=O)c1ccc(S(=O)(=O)NC2CCC(C)CC2)cc1 (stereo not drawn) | 49 | · | · | -2 | 19 | -58 | ·
Fc1ccc2nc(Nc3ccccc3)sc2c1 | 24 | -9 | -1 | 43* | 30 | -23 | 30
O=C(c1ccco1)N1CCN(C(=O)C2CC(=O)N(c3ccccc3)C2)CC1 (stereo not drawn) | 1 | -3 | 1 | 0 | -3 | 20 | ·
CCC1CCC(NC(=O)Nc2cccc(OC)c2)CC1 (stereo not drawn) | 25 | -9 | -2 | 45* | 30 | -10 | 24
